This experiment is described as follows: NCI Yeast Anticancer Drug Screen. Data for the rad50 strain (AID 155).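 Further: 0% = growth of vehicle-only cultures of the same strain.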 Conditions: S. cerevisiae rad50 strain growth inhibition, active compounds read high. The protocol:
Growth inhibition of yeast strains with defined genetic alterations is measured as a screen for potential anti-cancer activity. Selected strains with alterations in DNA damage repair or cell cycle control were exposed to compounds and growth inhibition was measured relative to vehicle treated controls. The strain used in this assay is rad50

Where [1] appears, read: at 5.0 µM (retest, dose inferred, filed as 0.5).
[2] abbreviates: at 50.0 µM (retest, dose inferred, filed as 5.0).

About 79,000 compounds went through this panel and 15% of them were active in at least one assay; those are over-represented in the sample as a whole. Values without a mark were called inactive. The source made the active and inactive calls. No stated cut-off is given here; in the data, active means growth inhibition above about 70%; inactive means the rest.

Take `CCCCCCCCCCC(=O)Cl`: the growth inhibition (at 1.2 µM) was 14%; the growth inhibition (at 3.7 µM) was 18%; the growth inhibition under setting [1] is 100% (active); the growth inhibition (at 11.0 µM) was 2%; the growth inhibition (at 33.0 µM) was 9%; the growth inhibition under setting [2] is 98% (active). The growth inhibition reads like this: (at 50.0 µM) 58.2%; (at 100.0 µM) 29%.

Turning to `Oc1ccc(NCn2c(=S)sc3ccccc32)cc1`, the growth inhibition is, setting by setting: (at 1.2 µM) -2%; (at 3.7 µM) 12%; under setting [1], 62%; (at 11.0 µM) 5%; (at 33.0 µM) 42%; under setting [2], 100% (active). Further, the growth inhibition by setting is: (at 50.0 µM) 58.5%; (at 100.0 µM) 95% (active).

Take `COCCOC(=O)CCn1cc(F)c(=O)[nH]c1=O`: the growth inhibition (at 1.2 µM) was -5%; the growth inhibition (at 3.7 µM) is -11%; the growth inhibition under setting [1] was 24%; the growth inhibition (at 11.0 µM) is 0%; the growth inhibition (at 33.0 µM) was 34%; the growth inhibition under setting [2] was 70% (active). Besides, the growth inhibition was 64.1% (at 50.0 µM) and 61% (at 100.0 µM).

For `Cn1c(=O)c2ccccc2c2ccccc21`, the growth inhibition was -3% (at 1.2 µM); 4% (at 3.7 µM); -132% under setting [1]; 41% (at 11.0 µM); 91% (active) (at 33.0 µM); 84% (active) under setting [2]. The growth inhibition (at 50.0 µM) was 97% (active) and the growth inhibition (at 100.0 µM) is 94% (active).

As for `OC1CCCc2c1cc1ccc3cccc4ccc2c1c34` (stereo not given), the growth inhibition (at 1.2 µM) was -17%; the growth inhibition (at 3.7 µM) was -14%; the growth inhibition under setting [1] is 30%; the growth inhibition (at 11.0 µM) was 98% (active); the growth inhibition (at 33.0 µM) was 95% (active); the growth inhibition under setting [2] is 92% (active). The growth inhibition reads like this: (at 50.0 µM) 95.6% (active); (at 100.0 µM) 88% (active).

The values above are taken from PubChem BioAssay (NCI).
